The source made the active and inactive calls. Unless noted, the call rests on the fitted dose curve; in most records, active means well fitted curve in the direction sought with a large enough effect in the repeat runs; inconclusive means weak or mixed curves; inactive means no such curve, though single readings can be large; an effect the other way counts as inactive or inconclusive. Positions of bridges follow the written chain, without caps; N, C: chain ends. Non-standard residues stand in square brackets, D forms with d. Residues, ends and D or L forms follow the SMILES beside them. *: point of attachment. X2 = CC[C@H](C)CCCCC(=O)*; Dab = NCC[C@H](N)C(=O)O
Tests used:
[1] = qHTS assay to test for compound auto fluorescence at 535 nm (green) in HEK293 cells (AID 720680)
[2] = qHTS assay to test for compound auto fluorescence at 460 nm (blue) in HEK293 cell free culture (AID 720681)
Method in brief: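 Blue fluorescence (Ex 405/Em 460 nm, triamterene-equivalent) was read immediately after pin transfer of compound or DMSO into medium (DMEM, 10% FBS) without cells.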

[3] = qHTS assay to test for compound auto fluorescence at 535 nm (green) in HEK293 cell free culture (AID 720682)
Method in brief: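 Compounds were pin-transferred into cell-free DMEM with 10% FBS, and green fluorescence was read at excitation 485 nm and emission 535 nm. Intensities were expressed as fluorescein-equivalent values.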

[4] = qHTS assay to test for compound auto fluorescence at 590 nm (red) in HEK293 cell free culture (AID 720683)
Method in brief: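 Red-channel autofluorescence of compounds in culture medium (DMEM, 10% FBS), no cells, measured at 540/590 nm. Rose Bengal sodium is the reference fluorophore for equivalence.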

[5] = qHTS assay to test for compound auto fluorescence at 590 nm (red) in HepG2 cell free culture (AID 720684)
Method in brief: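 Steps: dispense MEM/10% FBS medium, no cells; pin compound or DMSO vehicle; read red channel, Ex/Em 540/590 nm. Output given as Rose Bengal sodium equivalents.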

[6] = qHTS assay to test for compound auto fluorescence at 460 nm (blue) in HepG2 cell free culture (AID 720685)
Method in brief: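 Compound (23 nL) or DMSO pinned into cell-free MEM with 10% FBS; blue fluorescence read at 405/460 nm excitation/emission, expressed as auto-fluorescence equivalency to triamterene.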

[7] = qHTS assay to test for compound auto fluorescence at 535 nm (green) in HepG2 cell free culture (AID 720686)
[8] = qHTS assay to test for compound auto fluorescence at 460 nm (blue) in HepG2 cells (AID 720687)
Method in brief: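 Blue-channel autofluorescence (Ex/Em 405/460 nm, triamterene-equivalent) was measured after 1 hr compound exposure at 37 C, 5% CO2. Cells were HepG2, plated overnight at 37 C in MEM plus 10% FBS.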

[9] = molecular target: Glucocorticoid receptor (Homo sapiens) (UniProt P04150); experiment: qHTS assay to identify small molecule agonists of the glucocorticoid receptor (GR) signaling pathway (AID 720691; active means well fitted activation curve with a large enough effect in the signal ratio in the repeat runs, not every such curve was filed as active; inconclusive means weak or mixed curves, or effect the other way; inactive means no such curve, though single readings can be large or run the other way; the % refers to the signal ratio; further: potency means the concentration at half of the fitted maximal effect); settings: GR-bla HeLa, beta-lactamase reporter ratio, 18 h; activation: at 62.4 µM (top of the series)
Method in brief: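 GR-bla HeLa cells (beta-lactamase reporter under glucocorticoid response element) were plated 4 h at 37 C/5% CO2, given compounds in DMSO, and incubated 18 h at 37 C. LiveBLAzer B/G FRET substrate was added for 2 h at room temperature, then fluorescence intensity read.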

[10] = qHTS assay to identify small molecule antagonists of the glucocorticoid receptor (GR) signaling pathway - cell viability counter screen (AID 720693); further: nearly all actives have a fitted effect of over 55% in size; further: potency means the concentration at half of the fitted maximal effect
[11] = qHTS assay for identifying genotoxic compounds that show differential cytotoxicity against isogenic chicken DT40 cell lines with known DNA damage response pathways - wild type cell line (AID 743012); further: nearly all actives have a fitted effect of over 60% in size; further: potency means the concentration at half of the fitted maximal effect
Method in brief: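 Parental DNA repair-proficient DT40 cells, 300 per well, were pre-incubated ~0.5 h at 37 C/5% CO2, pin-dosed with compounds in DMSO, then incubated 40 h. Viability was read as CellTiter-Glo luminescence after 30 min at room temperature.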

[12] = qHTS assay for identifying genotoxic compounds that show differential cytotoxicity against isogenic chicken DT40 cell lines with known DNA damage response pathways - Rev3 mutant cell line (AID 743014); further: nearly all actives have a fitted effect of over 55% in size; further: potency means the concentration at half of the fitted maximal effect
[13] = qHTS assay for identifying genotoxic compounds that show differential cytotoxicity against isogenic chicken DT40 cell lines with known DNA damage response pathways - Rad54/Ku70 mutant cell line (AID 743015); further: nearly all actives have a fitted effect of over 60% in size; further: potency means the concentration at half of the fitted maximal effect
[14] = qHTS assay to identify small molecule antagonists of the androgen receptor (AR) signaling pathway - cell viability counter screen (AID 743033; further: nearly all actives have a fitted effect of over 45% in size)
[15] = qHTS assay to identify small molecule antagonists of the androgen receptor (AR) signaling pathway using the MDA cell line - cell viability counter screen (AID 743041; further: nearly all actives have a fitted effect of over 45% in size; further: potency means the concentration at half of the fitted maximal effect)
Method in brief: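 Cells were plated at 3,000 per well and left 5 h. Compounds in DMSO were then pinned in, followed by R1881. After 16 h at 37C, CellTiter-Fluor fluorescence gave viability.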

[16] = molecular target: Androgen receptor (Homo sapiens) (UniProt P10275); experiment: qHTS assay to identify small molecule antagonists of the androgen receptor (AR) signaling pathway (AID 743035; active means well fitted inhibition curve with a large enough effect in the signal ratio in the repeat runs, not every such curve was filed as active; inconclusive means weak or mixed curves, or effect the other way; inactive means no such curve, though single readings can be large or run the other way; the % refers to the signal ratio; further: potency means the concentration at half of the fitted maximal effect)
Method in brief: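 HEK293 cells stably carrying a UAS-driven beta-lactamase reporter (AR-UAS-bla GripTite) were plated for 4 h at 37C, then given compound and the agonist R1881 and incubated 16 h. Reporter activity was read by LiveBLAzer B/G FRET fluorescence after 2 h at room temperature.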

[17] = molecular target: Androgen receptor (Homo sapiens) (UniProt P10275); experiment: qHTS assay to identify small molecule agonists of the androgen receptor (AR) signaling pathway (AID 743036; active means well fitted activation curve with a large enough effect in the signal ratio in the repeat runs, with a control signal flat, not every such curve was filed as active; inconclusive means weak or mixed curves, or effect the other way; inactive means no such curve, though single readings can be large or run the other way; the % refers to the signal ratio)
Method in brief: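 Activation was read as beta-lactamase FRET signal from LiveBLAzer B/G substrate, added for 2 h at room temperature. Before that, GeneBLAzer AR-UAS-bla GripTite (HEK293) cells had 16 h compound exposure at 37C.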

[18] = molecular target: Androgen receptor (Homo sapiens) (UniProt P10275); experiment: qHTS assay to identify small molecule agonists of the androgen receptor (AR) signaling pathway using the MDA cell line (AID 743040; further: nearly all actives have a fitted effect of over 20% in size)
Method in brief: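 Cells plated, 5 h at 37C/0% CO2; compound or DMSO pinned; 16 h at 37C; ONE-Glo added; luminescence measured after 30 min at room temperature. Reporter line: MDA-kb2 with MMTV-luciferase responsive to AR and GR.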

[19] = molecular target: Androgen receptor (Homo sapiens) (UniProt P10275); experiment: qHTS assay to identify small molecule antagonists of the androgen receptor (AR) signaling pathway using the MDA cell line (AID 743042; further: nearly all actives have a fitted effect of over 55% in size; further: potency means the concentration at half of the fitted maximal effect)
Method in brief: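 Antagonist mode: compounds plus R1881 agonist added to MDA-kb2 AR-luc cells, incubated 16 h at 37C. Luciferase reporter luminescence quantified, with multiplexed CellTiter-Fluor readout for cell viability.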

Measured: Potency

Glucocorticoid receptor (Homo sapiens), sequence (P04150 whole entry, looked up): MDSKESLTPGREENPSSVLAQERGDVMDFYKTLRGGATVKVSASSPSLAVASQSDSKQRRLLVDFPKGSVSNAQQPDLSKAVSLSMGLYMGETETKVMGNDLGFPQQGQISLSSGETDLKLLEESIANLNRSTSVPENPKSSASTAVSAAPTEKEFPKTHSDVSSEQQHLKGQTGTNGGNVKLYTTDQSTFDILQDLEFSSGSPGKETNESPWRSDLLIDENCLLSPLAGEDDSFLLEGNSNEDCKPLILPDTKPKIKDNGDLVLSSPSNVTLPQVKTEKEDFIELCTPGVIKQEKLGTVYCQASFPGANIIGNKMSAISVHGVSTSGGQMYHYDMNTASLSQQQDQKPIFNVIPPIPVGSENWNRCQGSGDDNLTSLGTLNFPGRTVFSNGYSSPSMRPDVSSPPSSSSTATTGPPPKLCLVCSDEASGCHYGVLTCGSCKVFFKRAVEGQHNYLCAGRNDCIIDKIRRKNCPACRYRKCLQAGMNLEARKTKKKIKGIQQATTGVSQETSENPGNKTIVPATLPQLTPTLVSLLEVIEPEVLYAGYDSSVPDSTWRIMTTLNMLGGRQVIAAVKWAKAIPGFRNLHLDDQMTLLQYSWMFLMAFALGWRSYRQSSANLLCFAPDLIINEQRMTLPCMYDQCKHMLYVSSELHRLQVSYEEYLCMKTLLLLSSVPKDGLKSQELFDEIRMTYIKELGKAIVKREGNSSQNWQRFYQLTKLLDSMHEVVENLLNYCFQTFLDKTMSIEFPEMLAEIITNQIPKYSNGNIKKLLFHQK
Androgen receptor (Homo sapiens), sequence (P10275 whole entry, looked up): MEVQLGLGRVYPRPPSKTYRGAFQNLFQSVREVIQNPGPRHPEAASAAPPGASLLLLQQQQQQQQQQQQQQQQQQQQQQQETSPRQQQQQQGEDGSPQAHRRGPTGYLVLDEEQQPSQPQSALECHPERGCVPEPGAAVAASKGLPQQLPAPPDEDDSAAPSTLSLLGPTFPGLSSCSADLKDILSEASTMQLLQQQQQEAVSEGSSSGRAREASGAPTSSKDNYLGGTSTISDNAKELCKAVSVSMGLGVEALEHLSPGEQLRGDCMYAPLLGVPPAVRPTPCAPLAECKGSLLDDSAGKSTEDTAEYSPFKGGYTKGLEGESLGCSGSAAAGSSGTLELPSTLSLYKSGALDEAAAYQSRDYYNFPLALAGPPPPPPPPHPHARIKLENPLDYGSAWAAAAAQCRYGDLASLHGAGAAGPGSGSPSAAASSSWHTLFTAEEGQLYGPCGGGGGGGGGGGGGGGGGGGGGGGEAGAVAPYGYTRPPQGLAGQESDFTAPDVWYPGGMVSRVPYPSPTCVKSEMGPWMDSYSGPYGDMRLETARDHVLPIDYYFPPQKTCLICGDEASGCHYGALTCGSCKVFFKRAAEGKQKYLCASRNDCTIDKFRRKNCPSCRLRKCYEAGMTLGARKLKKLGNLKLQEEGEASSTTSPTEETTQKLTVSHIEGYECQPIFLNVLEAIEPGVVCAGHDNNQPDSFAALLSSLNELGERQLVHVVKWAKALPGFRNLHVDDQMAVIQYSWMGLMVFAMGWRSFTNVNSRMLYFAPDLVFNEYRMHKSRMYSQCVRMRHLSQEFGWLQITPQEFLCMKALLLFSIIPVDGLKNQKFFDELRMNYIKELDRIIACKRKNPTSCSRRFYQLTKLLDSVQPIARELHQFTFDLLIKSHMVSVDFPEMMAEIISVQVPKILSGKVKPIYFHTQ

C=CCSSSCC=C
not listed: [16] | [17] | [18] | [19]
inactive: all other assays above

CCCCCCCCCCCC(=O)N(CCO)CCO
active: [11] 29.8 µM | [12] 26.6 µM | [13] 26.6 µM
not listed: [16] | [17] | [18] | [19]
inactive: all other assays above

CC1(O)CCC(C(C)(C)O)CC1 (configuration not stated)
not listed: [16] | [17] | [18] | [19]
inactive: all other assays above

CC1=C(/C=C/C(C)=C/C=C/C(C)=C/C(=O)Oc2c(C)c(C)c3c(c2C)CC[C@@](C)(CCC[C@H](C)CCC[C@H](C)CCCC(C)C)O3)C(C)(C)CCC1
not listed: [16] | [17] | [18] | [19]
inactive: all other assays above

CCCCC(=O)OCC(=O)[C@]1(O)Cc2c(O)c3c(c(O)c2[C@@H](O[C@H]2C[C@H](NC(=O)C(F)(F)F)[C@H](O)[C@H](C)O2)C1)C(=O)c1c(OC)cccc1C3=O
active: [9] 7.56 µM | [11] 1.5 µM | [12] 1.88 µM | [13] 0.211 µM
not listed: [16] | [17] | [18] | [19]
inactive: all other assays above

O=C(NNCS(=O)(=O)O)c1ccncc1
not listed: [13] | [16] | [17] | [18] | [19]
inactive: all other assays above

O=C(CO)[C@@H](O)[C@H](O)[C@@H](O)C(=O)O
not listed: [16] | [17] | [18] | [19]
inactive: all other assays above

O=P(O)(O)OC(CO)CO
not listed: [16] | [17] | [18] | [19]
inactive: all other assays above

CO/N=C(\C(=O)N[C@@H]1C(=O)N2C(C(=O)O)=C(CSC(=O)c3ccco3)CS[C@H]12)c1csc(N)n1
not listed: [14]
inactive: all other assays above

O=C(Cc1cccs1)N[C@@H]1C(=O)N2C(C(=O)[O-])=C(C[n+]3ccccc3)CS[C@H]12
not listed: [14]
inactive: all other assays above

COC(=O)CC[C@H](N)C(=O)O
not listed: [14] | [16] | [17] | [18] | [19]
inactive: all other assays above

C[C@H](CCCC(C)(C)O)[C@H]1CC[C@H]2[C@@H]3CC=C4C[C@@H](O)CC[C@]4(C)[C@H]3CC[C@]12C
active: [11] 1.68 µM | [12] 0.211 µM | [13] 10.6 µM
not listed: [14] | [16] | [17]
inactive: all other assays above

CO/N=C(\C(=O)N[C@@H]1C(=O)N2C(C(=O)O)=CCS[C@H]12)c1csc(N)n1
not listed: [16] | [17] | [18] | [19]
inactive: all other assays above

CCCCCCCCCCCCCCCCCCCCCC(=O)Nc1ccn([C@@H]2O[C@H](CO)[C@@H](O)[C@@H]2O)c(=O)n1
active: [11] 18.8 µM | [12] 23.7 µM | [13] 26.6 µM
not listed: [14] | [16]
inactive: all other assays above

O=P(O)(O)C(O)(Cc1cnc2ccccn12)P(=O)(O)O
not listed: [16] | [17] | [18] | [19]
inactive: all other assays above

O=C(O)c1cc(O)c2c(c1)[O][Bi][O]2
not listed: [14] | [16] | [17] | [18] | [19]
inactive: all other assays above

C[C@]12C=CC(=O)C=C1CC[C@@H]1[C@@H]2[C@@H](O)C[C@@]2(C)[C@H]1CC[C@]2(O)C(=O)COC(=O)CCC(=O)O
active: [9] 0.268 µM [inconclusive]
not listed: [16] | [17] | [18] | [19]
inactive: all other assays above

O=C(Cn1c(=O)sc2ccc(Cl)cc21)N1CCN(CCO)CC1
not listed: [16] | [17] | [18] | [19]
inactive: all other assays above

CCCCCCCCCCCCCC[n+]1ccc(C)cc1
active: [10] 21.3 µM | [11] 0.188 µM | [12] 0.335 µM | [13] 0.266 µM | [16] 9.52 µM | [19] 5.96 µM
not listed: [14] | [15]
inactive: all other assays above

O=P(O)(O)C(Sc1ccc(Cl)cc1)P(=O)(O)O
not listed: [16] | [17] | [18] | [19]
inactive: all other assays above

CC[C@H](C)CCCCC(=O)N[C@@H](CCN)C(=O)N[C@H](C(=O)N[C@@H](CCN)C(=O)N[C@H]1CCNC(=O)[C@H]([C@@H](C)O)NC(=O)[C@H](CCN)NC(=O)[C@H](CCN)NC(=O)[C@H](CC(C)C)NC(=O)[C@@H](CC(C)C)NC(=O)[C@H](CCN)NC1=O)[C@@H](C)O (X2-[Dab]T[Dab][Dab][Dab][dL]L[Dab][Dab]T; lactam 4-C)
not listed: [13] | [16] | [17] | [18] | [19]
inactive: all other assays above

CCN(CC)CCOc1ccccc1OC
not listed: [16] | [17] | [18] | [19]
inactive: all other assays above

CC(=O)[C@@]1(O)CC[C@H]2[C@@H]3C=C(Cl)C4=CC(=O)[C@@H]5C[C@@H]5[C@]4(C)[C@H]3CC[C@@]21C
not listed: [14] | [16] | [17] | [18] | [19]
inactive: all other assays above

Cc1cc(-c2ccc(N=Nc3c(S(=O)(=O)O)cc4cc(S(=O)(=O)O)cc(N)c4c3O)c(C)c2)ccc1N=Nc1c(S(=O)(=O)O)cc2cc(S(=O)(=O)O)cc(N)c2c1O
active: [11] 9.44 µM | [12] 7.5 µM | [13] 10.6 µM | [15] 13.3 µM
not listed: [14] | [16] | [17] | [18] | [19]
inactive: all other assays above

[O]=[Bi][O][Bi]=[O]
not listed: [14]
inactive: all other assays above

CCOC(=O)Cc1cccc(-c2cc(CCCCCCc3ccc(O[C@H]4O[C@H](COC(C)=O)[C@@H](OC(C)=O)[C@H](OC(C)=O)[C@@H]4OC(C)=O)c(-c4cccc(CC(=O)OCC)c4)c3)ccc2O[C@H]2O[C@H](COC(C)=O)[C@@H](OC(C)=O)[C@H](OC(C)=O)[C@@H]2OC(C)=O)c1
not listed: [16] | [17] | [18] | [19]
inactive: all other assays above

CC(=O)Nc1c(I)c(C(=O)O)c(I)c(N(C)C(C)=O)c1I
not listed: [16] | [17] | [18] | [19]
inactive: all other assays above

CC(=O)Nc1c(I)c(C(=O)N[C@H]2C(O)O[C@H](CO)[C@@H](O)[C@@H]2O)c(I)c(N(C)C(C)=O)c1I (some centres not stated)
not listed: [16] | [17] | [18] | [19]
inactive: all other assays above

CN1C(=O)CN2CCc3ccccc3C2c2cc(Cl)ccc21 (configuration not stated)
not listed: [11] | [16] | [17] | [18] | [19]
inactive: all other assays above

Reference: PubChem BioAssay (Tox21)
